Where “and” joins values, the source holds several entries; their conditions need not be identical. Equal entries are not always repeated. This is part of a sample that, as a whole, favours compounds with a hit. Of some 83,000 tested, about 20% had one in any assay.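 The endpoint reported here, percent growth, reads 100 for growth as untreated, 0 for no net growth and -100 for all cells dead.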 Calls of active or inactive are those of the source. The calls were made as follows: active = growth percent below 10; inactive = the rest.
Tests used:
Assay in all cases: NCI-60 one-dose screen, 48 h (100 = growth as untreated, 0 = no growth, -100 = all killed)
Conditions in all cases: 10 µM unless noted
NCI-H23 lung = test system: NCI-H23 lung
NCI-H226 lung = test system: NCI-H226 lung
NCI-H322M lung = test system: NCI-H322M lung
HOP-62 NSCLC = test system: HOP-62 NSCLC
NCI-H460 lung = test system: NCI-H460 lung
HOP-92 NSCLC = test system: HOP-92 NSCLC
NCI-H522 lung = test system: NCI-H522 lung
A549/ATCC NSCLC = test system: A549/ATCC NSCLC
786-0 renal = test system: 786-0 renal
COLO 205 colon = test system: COLO 205 colon

Compound	growth (NCI-H23 lung)	growth (NCI-H226 lung)	growth (NCI-H322M lung)	growth (HOP-62 NSCLC)	growth (NCI-H460 lung)	growth (HOP-92 NSCLC)	growth (NCI-H522 lung)	growth (A549/ATCC NSCLC)	growth (786-0 renal)	growth (COLO 205 colon)
CCc1cccc2c3c(sc12)C(c1ccc(F)cc1)C(C#N)=C(/N=C/c1ccc(Cl)cc1)O3 (stereo not given)	32.4% (inactive)	44.6% (inactive)	52.9% (inactive)	36.4% (inactive)	14.6% (inactive)	66.6% (inactive)	-43.4% (active)	31.1% (inactive)	34.2% (inactive)	-33.6% (active)
Cc1ccc(OCc2occc2C(=O)N2CCOCC2)cc1	101% (inactive)	96.9% (inactive)	106% (inactive)	-95.9% (active)	107% (inactive)	103% (inactive)	100% (inactive)	109% (inactive)	98.7% (inactive)	117% (inactive)
CS(=O)(=O)c1ccc(/C(=N/N=C(N)N)c2ccc(Cl)cc2)cc1	95.4% (inactive)	95.5% (inactive)	94.9% (inactive)	85.1% (inactive)	99.1% (inactive)	57.2% (inactive)	77.4% (inactive)	99.2% (inactive)	88.5% (inactive)	91.5% (inactive)
CC1=Cc2ccccc2OC12C=Cc1ccccc1O2 (stereo not given)	86.5% (inactive)	91.7% (inactive)	89.7% (inactive)	89.5% (inactive)	104% (inactive)	98.6% (inactive)	97.2% (inactive)	104% (inactive)	105% (inactive)	110% (inactive)
N#Cc1nc(-c2ccc(Cl)cc2)oc1N1CCC(S(=O)(=O)N2CCOCC2)CC1	96.5% (inactive)	94.6% (inactive)	92.2% (inactive)	94.6% (inactive)	103% (inactive)	100% (inactive)	87.2% (inactive)	99.9% (inactive)	93.5% (inactive)	116% (inactive)
COCCOc1ccc2ncc(C#Cc3cncc(C(=O)Nc4ccc(CN5CCN(C)CC5)c(C(F)(F)F)c4)c3)n2n1	-48.7% (active)	-12.7% (active)	18.7% (inactive)	18.4% (inactive)	0.556% (active)	-44.1% (active)	-56.4% (active)	10.3% (inactive)	-15.3% (active)	-32.7% (active)
Cc1ccc2c(n1)C(=O)C(Cl)=C(Nc1ccc(C(C)C)cc1)C2=O	-56.9% (active)	61.4% (inactive)	84.4% (inactive)	126% (inactive)	79.7% (inactive)	17.1% (inactive)	-13.7% (active)	67.8% (inactive)	75.6% (inactive)	111% (inactive)
COC(=O)c1cccc(NC2=C(Cl)C(=O)c3nc(C)ccc3C2=O)c1	53.1% (inactive)	87% (inactive)	103% (inactive)	113% (inactive)	101% (inactive)	121% (inactive)	65.1% (inactive)	102% (inactive)	98.2% (inactive)	116% (inactive)
CCCCCCCCCC(=O)NC(C)(C)C(=O)N1CCC[C@H]1C(=O)N[C@@H](CC(C)C)C(=O)N[C@@](C)(CC)C(=O)N[C@@H](CCC(N)=O)C(=O)N[C@H](CCC(N)=O)C(=O)NC(C)(C)C(=O)NC(C)(C)C(=O)N[C@@H](CCC(N)=O)C(=O)N[C@H](CC(C)C)C(=O)N[C@H](CO)CC(C)C	-85.9% (active) and -32.1% (active)	-71.3% (active) and -31.6% (active)	-88.1% (active) and 18.4% (inactive)	-70.9% (active) and -64.1% (active)	-83.6% (active) and -71% (active)	-91.1% (active) and -43.9% (active)	-83.3% (active) and -75.7% (active)	-72% (active) and 49.1% (inactive)	-82.1% (active) and -64.3% (active)	-63% (active) and -63.6% (active)
N#Cc1cnc2ccc(-c3cnc4n[nH]nc4c3)cc2c1N1CCc2cc(F)c(Cl)cc21	14.4% (inactive)	11.7% (inactive)	11.1% (inactive)	11.8% (inactive)	17.5% (inactive)	4.22% (active)	-10.1% (active)	11.2% (inactive)	16.7% (inactive)	37.8% (inactive)
CC(C)NC(=O)c1cc(-c2ccc(NC(=O)Nc3ccc(F)c(C(F)(F)F)c3)cc2)nc2cccnc12	93.2% (inactive)	94.8% (inactive)	107% (inactive)	80.8% (inactive)	86.4% (inactive)	90.1% (inactive)	87.4% (inactive)	86.8% (inactive)	88.3% (inactive)	114% (inactive)
NC1=NC2(CCCC2)N(c2ccc(S(=O)(=O)Nc3nccs3)cc2)C(N)=N1	101% (inactive)	100% (inactive)	103% (inactive)	110% (inactive)	102% (inactive)	113% (inactive)	102% (inactive)	104% (inactive)	105% (inactive)	113% (inactive)
O=c1nc(Nc2ccc([N+](=O)[O-])cc2O)sc2ccccc12	40.4% (inactive)	57.2% (inactive)	51.4% (inactive)	47% (inactive)	22.1% (inactive)	-0.0775% (active)	14.2% (inactive)	41.7% (inactive)	37.7% (inactive)	96.5% (inactive)
O=C(CSc1nc2ccccc2c(=O)n1CCc1ccccc1)Nc1ccc(S(=O)(=O)Nc2ccc(Cl)nn2)cc1	89.9% (inactive)	88.1% (inactive)	92.8% (inactive)	95.8% (inactive)	101% (inactive)	79.7% (inactive)	87.1% (inactive)	91.9% (inactive)	102% (inactive)	101% (inactive)
COc1ccc2c(c1)c(-c1nn3cc(-c4ccncc4)nc3s1)cn2C	88.7% (inactive)	88.6% (inactive)	85.4% (inactive)	67% (inactive)	53.1% (inactive)	11.6% (inactive)	68.9% (inactive)	98.7% (inactive)	93% (inactive)	81.5% (inactive)
COc1ccc(C2CC(c3cccc(OCCCCOc4cccc(C5=NN(C(C)=O)C(c6ccc(OC)cc6)C5)c4)c3)=NN2C(C)=O)cc1 (stereo not given)	57% (inactive)	62.3% (inactive)	91% (inactive)	71.3% (inactive)	66.6% (inactive)	68.7% (inactive)	53.2% (inactive)	68.2% (inactive)	86.3% (inactive)	82.8% (inactive)
Cc1ccc(CSC2=C(Cl)CN(c3ccc(Cl)cc3)C2=O)cc1	105% (inactive)	98.4% (inactive)	104% (inactive)	103% (inactive)	103% (inactive)	95.2% (inactive)	-4.44% (active)	104% (inactive)	105% (inactive)	129% (inactive)
CN(C)c1ccc(/C=N/Nc2nc(N/N=C/c3ccc(N(C)C)cc3)nc(N3CCCCC3)n2)cc1	96.7% (inactive)	102% (inactive)	100% (inactive)	81.8% (inactive)	70.9% (inactive)	84% (inactive)	96.2% (inactive)	78.5% (inactive)	88.2% (inactive)	83.5% (inactive)
O=C1c2ccccc2C23C(=C(c4cncnc4)c4ccccc42)CCCN13 (stereo not given)	102% (inactive)	97.4% (inactive)	107% (inactive)	108% (inactive)	104% (inactive)	90.9% (inactive)	92.6% (inactive)	98.9% (inactive)	96.8% (inactive)	121% (inactive)
